Sa ugtP lethal = compounds lethal to S. aureus RN4220 ugtP deletion mutant; OD600 growth, 16 h; growth inhibition, % (test concentration not listed); 330,000 tested, 0.54% active; in the data active = growth inhibition above about 68%;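 also: plate controls were untreated wells for no effect and antibiotic for full effect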
Mtb betalactam = beta-lactam sensitization of Mtb H37Rv; AID 434955; 330,000 tested, 0.27% active; M. tuberculosis H37Rv growth with meropenem, percent inhibition; inhibition, % at 25 µM; call rule not given here;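 also: growth measured after seven days incubation then overnight dye step; 0% = bacteria only wells and 100% = bacteria with antibiotic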
Mtb BioA inh = inhibitors of Mycobacterium tuberculosis BioA enzyme | purified M. tuberculosis BioA enzyme, plate reader | inhibition, % at 9.99 µM | 360,000 tested, 0.096% active | AID 602481; in the data active = inhibition above about 40%
Sa RN4220 lethal = kills Staphylococcus aureus RN4220; S. aureus RN4220 growth, OD600, 16 h; inhibition, % (test concentration not listed); 330,000 tested, 0.33% active; AID 1259311; in the data active = inhibition above about 85%;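 also: plate controls were untreated cells for no effect and reference antibiotic for full effect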
PfHsp40 rescue = restores yeast growth despite PfHsp40 toxicity; S. cerevisiae expressing PfHsp40, growth rescue, ATP luminescence; growth rescue, % at 12.5 µM; 340,000 tested, 0.68% active; in the data active = growth rescue above about 28%, passing the limit was not always enough;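 also: yeast W303a lacking pdr1 and pdr3 grown in galactose medium; growth measured after three days at 30 °C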
* marks the source's active call; other numbers are inactive results; ? = inconclusive; . = not tested or not shown. Sampled rows, rich in hits. Any-hit rate of the full collection: about 0.9%.

SMILES | Sa ugtP lethal | Mtb betalactam | Mtb BioA inh | Sa RN4220 lethal | PfHsp40 rescue
COC(=O)C1=COC(C)C2CN3CC[C@]4(C(=O)Nc5ccccc54)C3CC12 (stereo not given in full) | -2 | . | . | 5 | .
CCN(CC)C(=S)SSC(=S)N(CC)CC | 99* | 100 | -1 | 28 | -4
O=C1OCCN1/N=C/c1ccc([N+](=O)[O-])o1 | . | 37 | 6 | . | -1
Cc1ccc2c(c1)C1C(CO2)C(c2ccccc2)[C@]2(C)C(=O)N(Cc3ccc(Cl)cc3)CC(=O)N12 (stereo not given in full) | -40 | . | . | -9 | .
Nc1cc2c(cc1[N+](=O)[O-])-c1ccccc1C2=NO | . | . | . | . | 73*
COc1ccccc1/C=C1\SC(=S)N(CCC(=O)NNC(=O)c2ccccc2O)C1=O | -10 | 5 | -1 | 21 | 105*
CC(C)(C)OC(=O)NCCCCC(NC(=O)c1nc[nH]c1C(=O)N1CCN(c2ccccc2)CC1)C(=O)OC(C)(C)C (stereo not given) | 1 | . | . | 5 | .
O=C(O)c1ccc(N=Cc2c(O)ccc3oc4c(c23)CCCC4)cc1 | . | 37 | . | . | 2
OCCN(CCO)c1cc2c3ccccc3ccc2c2ccccc12 | -14 | . | . | -12 | 529*
CC(C)c1ccc(-n2c(-c3ccccc3)c[n+]3c2CCc2ccccc2-3)cc1 | 100* | . | . | 96* | 4
COC(=O)C1=C(c2cc3ccccc3s2)CC2CCC1N2C(=O)NCC1CC1 (stereo not given) | 4 | . | . | 3 | .
CC(C)CSc1n[nH]c(=S)s1 | -6 | -3 | . | 5 | 213*
O=C1Nc2ccccc2/C1=C\C(=O)c1ccccc1 | 98* | 99 | 0 | 98* | 2
COC(=O)C1=C(c2ccc(C(C)=O)cc2)CC2CCC1N2C(=O)NCc1ccc2c(c1)OCO2 (stereo not given) | 3 | . | . | 5 | .
OCCC1CC(O)C(O)[C@@]2(OCc3ccccc32)O1 (stereo not given in full) | 0 | . | . | 7 | .
Clc1ccc(SCNc2ccccc2Cl)cc1 | 88* | 7 | -1 | 3 | 0
O=S(=O)(c1ccc(F)cc1)N1CCCC1 | 9 | 0 | -3 | 1 | 37*
O=C(C1=C(c2ccccc2)C(=O)c2ccccc2C1=O)c1ccccc1 | 96* | . | . | 97* | 2
CC(=O)N1C(Cc2ccccc2)C=C[C@]1(C)C(=O)NCCN1CCOCC1 (stereo not given in full) | -1 | . | . | 3 | .
C=C(C)C(=O)Oc1ccc(N=Nc2ccc(C)cc2)ccc1=O | 100* | . | 0 | 0 | .
Cc1nc(C)c(C(=O)Nc2ccccc2)s1 | 4 | -10 | 2 | 6 | 1
COC(=O)C1=C(c2ccc(OC)c(OC)c2)CC2CCC1N2C(=O)NCCOc1ccccc1Cl (stereo not given) | -1 | . | . | 4 | .
Cc1csc(NC(=O)c2cc3ccccc3o2)n1 | -18 | 18 | -1 | -4 | 0
O=S(=O)(CCSc1ccccn1)c1nc2ccccc2s1 | 4 | 93 | -1 | 2 | 59*
O=C(O)c1ccc(N/N=C/C(Br)=C/c2ccccc2)cc1 | . | 5 | 0 | . | 183*
SMILES | Sa ugtP lethal | Mtb betalactam | Mtb BioA inh | Sa RN4220 lethal | PfHsp40 rescue
Cc1ccc(S(=O)(=O)Nc2ccc(O)c3ncccc23)cc1 | -2 | 7 | 1 | 5 | 188*
Oc1cccc(-c2nc3c4c(ncn3n2)-c2ccccc2CC42CCCC2)c1 | 89* | 73 | -3 | 31 | 0
CC(=Cc1ccccc1)CC1=C(C)C2(CC2)[C@@](C)(O)C(O)C1=CCO (stereo not given in full) | -10 | . | . | 2 | .
CNC(=O)c1c2c(nc3ccc(Br)cc13)CCCC2 | 83* | 0 | 0 | 2 | -2
Cc1ccccc1C=CC(=O)NCC(=O)N1CCC(N(C)C2CCCCC2C)CC1 (stereo not given) | -10 | . | . | -2 | .
COc1ccc(NC(=S)NC(=O)/C=C/c2ccccc2)cc1 | 8 | 14 | -2 | -4 | 0
C#CCOCCOCCOCCNc1nc(N2CCN(C(=O)Cn3cc(CCO)nn3)CC2)nc(N2CCN(C(=O)C(C(C)O)n3cc(CCCCN)nn3)CC2)n1 (stereo not given) | 2 | . | . | 9 | .
COc1ccc(-c2n[nH]c3c2C(c2ccc(OC)c(OC)c2)N(c2ccccc2)C3=O)cc1 (stereo not given) | 1 | 6 | 65* | 2 | -1
Cc1cccc(OCc2nc(C#N)c(NCc3ccc4c(c3)OCO4)o2)c1 | -14 | 5 | -2 | 0 | 29*
COc1ccc(S(=O)(=O)Nc2cccc3c2OC(CN(C)S(=O)(=O)c2ccccc2)C(C)CN(C(C)CO)C3=O)cc1 (stereo not given) | -15 | . | . | 7 | .
Cc1nc2ccc(NC(=O)c3cccs3)cc2s1 | 25 | 14 | 1 | 2 | 37*
CCOC(=O)OC(C)OC(=O)C1N2C(=O)C(NC(=O)C(N)c3ccccc3)C2SC1(C)C (stereo not given) | 100* | . | . | 101* | .
CCN(CC)S(=O)(=O)c1ccc(/C(O)=C2/C(=O)C(=O)N(CCOC)C2c2ccccc2)cc1 (stereo not given) | 3 | -11 | 0 | 1 | 97*
C=CCC[C@@H](Cc1ccc(F)cc1)C(=O)OC[C@H]1CCCN1C(=O)[C@@H](CC=C)CC(=O)N[C@H](CO)Cc1ccccc1 | . | -1 | -1 | . | 39*
O=C(O)/C(=C\c1ccc2ccccc2c1)c1cccc2ccccc12 | -26 | 1 | . | 14 | 117*
CC(Oc1ccc2c(-c3ccccc3)cc(=O)oc2c1)C(=O)N1CCOCC1 (stereo not given) | 2 | -1 | 11 | 5 | 0
CCN1C(=O)[C@H]2[C@@H](c3ccc(C)cc3)N3C(=O)N(c4ccccc4)C(=O)[C@@]3(CC)[C@H]2C1=O | . | 1 | -2 | . | 35*
COC(CC1OC1C(=O)COCc1ccccc1)OC (stereo not given) | 9 | . | . | 8 | .
COC(=O)C1=C(c2c(C)noc2C)CC2CCC1N2C(=O)N1CCC(C)CC1 (stereo not given) | -7 | . | . | 6 | .
O=C1NC(=S)S/C1=C\c1cc2ccccc2nc1N1CCCCC1 | 86* | 3 | -3 | 84* | 7
CCOC(=O)COc1ccccc1/C=C\[N+](=O)[O-] | . | 100 | . | . | 71*
O=C(O)c1ccc(C=NNC(=O)c2cccc3ccccc23)cc1 | . | . | . | . | -1
C=C(C)C(O)CC/C(C)=C/Cc1c(O)ccc(C(=O)/C=C/c2ccc(O)cc2)c1O (stereo not given) | 91* | -6 | 0 | 99* | ?
Cn1nnnc1N=NC(=NNc1ccccc1)c1ccccc1 | -11 | . | . | 2 | .
CC(C)(C)OC(=O)N1CCC(NC(=O)c2[nH]cnc2C(=O)NC(Cc2ccccc2)C(=O)OCc2ccccc2)CC1 (stereo not given) | -24 | . | . | 5 | .
O=C(O)c1ccc(N/N=C/C2=Cc3ccccc3OC2)cc1 | . | 5 | 0 | . | 179*
C=CC[C@@H](Cc1ccc(F)cc1)C(=O)OC[C@H]1CCCN1C(=O)[C@H](CC=C)CC(=O)N[C@H](CO)Cc1ccccc1 | . | -3 | 1 | . | 21
COc1cccc(-c2cc(NC=O)c3ncc(-c4cccc(C(=O)N(C)C)c4)n3c2)c1 | . | . | 16 | . | .
O=C(c1ccc2c(c1)OCO2)N1CC[C@@H]2[C@@H](CO)Nc3ccc(-c4ccc(F)cc4)cc3[C@@H]21 | . | . | 10 | . | .
CN1CCC(Oc2ccccc2Sc2ccc(C(F)(F)F)cc2)CC1 | 0 | ? | . | 4 | 0
